High-throughput results from PubChem BioAssay.
Shown are actives, neighbours in structure and some others; about 2.4% of the full set was active somewhere.
APE1 inh: APE1 (human) endonuclease inhibition. Potency, µM (series often up to 65.8 µM), for inactives: at the highest dose activity change, negative = inhibition, usual class: inhibitors. P27695. AID 2517. 0.35% of 350,000 active. recombinant APE1, TAMRA/BHQ-2 abasic DNA cleavage fluorescence;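 note: plate controls were vehicle for no effect and reference inhibitor for full effect; nearly all actives have a fitted effect of over 55% in size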
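Enzyme (0.75 nM final) and test compound are incubated 15 min at room temperature before adding 50 nM quenched THF abasic-site duplex. Cleavage dequenches TAMRA, followed at 525/598 nm over three reads one minute apart.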
GLS inh: inhibitors of human glutaminase (GLS); O94925; GLS enzymatic activity, qHTS titration; Potency, µM (highest dose often 45.5 µM), without a hit: at the top dose activity change, negative = inhibition, actives largely listed as inhibitors; 0.21% of 410,000 active; AID 624170; note: % is set by controls: 0 for no effect and ±100 for the full control effect
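Read-out is an Amplex red fluorescence increase coupled through glutamate oxidase and HRP, measured before and after 30 min room-temperature incubation. hKGA is in 45 mM KH2PO4 (pH 8.2) with 0.02% Tween-20; glutamine added as 1mM solution.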
Pol eta inh: DNA polymerase eta (human) inhibition; Potency, µM (top dose mostly 114 µM), for inactives: at the highest dose activity change, negative = inhibition, most hits filed as inhibitors; recombinant Pol eta, fluorescent DNA replication assay; 1.2% of 390,000 active; note: % is set by controls: 0 for no effect and ±100 for the full control effect
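Pol eta (10 nM) was preincubated with compounds for 15 min at room temperature, after which fluorescent replication substrate (50 nM final) was added to start the reaction. Fluorescence was read kinetically at 0 and 10 min.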
POLB inh: DNA polymerase beta (human) inhibition | P06746 | Pol beta primer extension/strand displacement, fluorescence kinetic | Potency, µM (top dose mostly 114 µM), for the others: top-dose activity change, negative = inhibition, usual class: inhibitors | 1.3% of 340,000 active | AID 485314; note: % is set by controls: 0 for no effect and ±100 for the full control effect
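10 nM enzyme + cpd, 15 min RT; start with substrate 50 nM final; read 0 min and after 10 min RT. Corrected, normalized data; 4-parameter Hill curve fit.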
Pol iota inh: blocks human DNA polymerase iota activity. Q9UNA4. Pol iota fluorescent replication assay, 10 min. Potency, µM (highest dose often 115 µM), for inactives: top-dose activity, negative = inhibition, usual class: inhibitors. 1% of 390,000 active
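Fluorescent replication assay read twice, at 0 min and 10 min after adding 50 nM (final) substrate. Enzyme (10 nM) and compounds were first incubated 15 min at room temperature; enzyme-free buffer wells were negative controls.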
POLK inh: DNA polymerase kappa (human) inhibition; AID 588579; 0.53% of 400,000 active; purified Pol kappa, fluorescent DNA synthesis assay, 10 min; Potency, µM (doses to about 107 µM), inactives show top-dose activity, negative = inhibition, actives largely listed as inhibitors; note: % is set by controls: 0 for no effect and ±100 for the full control effect
Target sequence (Q9UBT6 whole entry, looked up): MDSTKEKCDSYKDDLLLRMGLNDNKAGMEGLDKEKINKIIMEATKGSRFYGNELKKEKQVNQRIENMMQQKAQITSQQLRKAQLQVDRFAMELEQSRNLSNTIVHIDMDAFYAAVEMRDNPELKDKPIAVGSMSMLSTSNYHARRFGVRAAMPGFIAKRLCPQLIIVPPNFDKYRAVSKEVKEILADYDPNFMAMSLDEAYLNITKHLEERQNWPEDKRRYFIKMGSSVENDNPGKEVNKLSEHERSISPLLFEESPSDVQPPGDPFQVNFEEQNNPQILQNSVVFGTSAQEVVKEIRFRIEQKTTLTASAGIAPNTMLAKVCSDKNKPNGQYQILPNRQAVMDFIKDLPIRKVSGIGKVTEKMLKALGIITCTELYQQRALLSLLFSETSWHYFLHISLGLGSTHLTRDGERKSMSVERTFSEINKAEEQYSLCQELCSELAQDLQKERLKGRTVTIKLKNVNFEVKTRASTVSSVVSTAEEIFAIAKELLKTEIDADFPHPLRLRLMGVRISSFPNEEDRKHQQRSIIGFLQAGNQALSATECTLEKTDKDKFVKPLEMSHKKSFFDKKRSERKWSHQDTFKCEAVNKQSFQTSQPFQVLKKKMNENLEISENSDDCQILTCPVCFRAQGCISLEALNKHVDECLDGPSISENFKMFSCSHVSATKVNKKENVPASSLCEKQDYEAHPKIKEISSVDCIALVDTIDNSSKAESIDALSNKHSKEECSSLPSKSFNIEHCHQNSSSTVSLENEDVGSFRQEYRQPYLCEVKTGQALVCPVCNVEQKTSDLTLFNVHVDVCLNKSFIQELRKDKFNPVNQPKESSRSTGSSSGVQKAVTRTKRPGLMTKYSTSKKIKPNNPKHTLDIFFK
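Enzyme at 10 nM met test compounds for 15 min at room temperature. Substrate addition (50 nM final) began the reaction, which was monitored by fluorescence at 0 and 10 min.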
* = called active by the depositor; ? = inconclusive; . = no result given; [ ] = remark or other dose. Calls come from the whole dose curve; as a rule, active = well fitted curve in the direction sought with a large enough effect; inconclusive = small, poorly fitted or top-dose-only effect, or another doubt; inactive = no such curve, though single readings can be large; an effect the other way counts as inactive or inconclusive. Potency is the fitted concentration of half-maximal effect.

SMILES	APE1 inh	GLS inh	Pol eta inh	POLB inh	Pol iota inh	POLK inh
CN(C)c1ccc(/C=C/c2nc3ccccc3c(=O)n2-c2ccc(C(=O)O)cc2)cc1	23.6%	4.0%	25.1µM*	-0.6%	?	?
O=C(O)Cn1cc(/C=c2/sc3nc4ccccc4n3c2=O)c2ccccc21	?	11.0%	79.4µM*	3.8%	17.0%	?
CCc1nc2cccnc2n1-c1ccc(CC(=O)NC(C)CC)cc1 (stereo unspecified)	22.8%	-8.6%	-13.9%	5.9%	-5.5%	2.2%
O=C(COc1ccc(/C=N/NC(=O)c2cc3ccccc3o2)cc1Br)Nc1ccccc1	-11.2%	-0.9%	0.891µM*	5.62µM*	?	-4.8%
NC(=O)c1ccsc1NC(=O)CSc1nnc2ccccn12	?	9.9%	?	25.1µM*	?	-21.4%
O=C(O[C@@H]1Cc2c(O)cc(O)cc2OC1c1ccc(O)c(O)c1)c1cc(O)c(O)c(O)c1 (stereo partly specified)	0.316µM*	.	.	.	.	0.178µM*
COC(=O)[C@@]1(Cc2ccc(OC)cc2)[C@H]2c3cc(C(=O)N4CCCC4)n(C[C@H](O)CO)c3C[C@H]2CN1C(=O)c1ccccc1	-3.5%	.	.	.	.	.
CC(=O)Nc1ccc(OC(=O)Oc2ccc(NC(C)=O)cc2)cc1	0.1%	0.5%	-3.3%	35.1%	-17.1%	-0.3%
Cc1c2c(cc3c1[nH]c1ccccc13)C=NCC2	.	0.2%	-23.7%	.	34.1%	9.2%
Cc1c(Cl)c(=O)oc2cc(OCC(=O)N3CCCC(C)C3)ccc12 (stereo unspecified)	-0.3%	1.4%	-9.9%	.	8.5%	3.9%
O=C(CSc1nnc(-c2ccc(S(=O)(=O)N3CCCC3)cc2)o1)NCc1ccco1	?	-2.4%	?	25.1µM*	89.1µM*	?
COC(=O)c1c(C)nc(C)c(C(=O)OC)c1-c1ccc(OC)cc1	13.2%	-25.7%	3.1%	20.2%	13.8%	-5.1%
COc1ccc(Br)cc1CN1C(=O)NC2(CCCCCC2)C1=O	-10.9%	4.7%	-8.5%	18.7%	5.9%	-17.9%
Cc1cnc(CNc2ncnc3ccc(-c4ccc5c(c4)OCO5)cc23)cn1	3.8%	.	.	.	.	?
O=c1cc(-c2ccccc2)oc2ccc(O)cc12	2.0%	17.9%	-11.7%	-19.8%	7.8%	-3.0%
Cc1ccc2oc(-c3cccc(NC(=S)NC(=O)/C=C/c4ccco4)c3)nc2c1	-2.5%	-0.8%	12.6µM*	44.7µM*	?	?
COc1ccccc1-c1nnc2sc(COc3ccccc3)nn12	12.4%	-2.5%	-13.6%	7.7%	-3.4%[58.9 µM]	-5.4%
COc1cccc(C(=O)NCCS(=O)(=O)N2CCOCC2)c1	25.5%	1.2%	1.1%	.	14.4%	-1.7%
CC1(C)N([O-])C2=C(CCCC2)[N+]1=O	?	0.0%	22.4µM*	25.1µM*	?	?
N#C/C(=C(/O)c1ccc(-c2cccc([N+](=O)[O-])c2)o1)c1nc2ccccc2s1	-9.1%	-17.7%	17.8µM*	-23.3%	50.1µM*	?
O=C(O)COc1ccc(/C=C/C(=O)c2ccc(C3CCCCC3)cc2)cc1	7.0%	0.4%	39.8µM*	?	?	-6.2%
Cc1ccc(N=Nc2c(=O)[nH]n3c(=O)cc(C)[nH]c23)cc1	-5.2%	39.3%	-1.4%	0.891µM*	?	-23.7%
CCCC1=Nc2cc(C(=O)NC(C)c3ccccc3)ccc2Sc2ccc(C)cc21 (stereo unspecified)	.	-18.0%	-10.2%	-14.2%	89.1µM*	?
Cc1ccc(N=Cc2cc(Cc3ccccc3Cl)cc([N+](=O)[O-])c2O)c(O)c1	-10.1%	?	50.1µM*	15.8µM*	?	-80.5%
Cc1cc(C)cc(NC(=S)N2CCN(c3ncc(C(F)(F)F)cc3Cl)CC2)c1	-4.5%	-11.3%	-20.6%	-26.0%	-8.2%	0.0%
SMILES	APE1 inh	GLS inh	Pol eta inh	POLB inh	Pol iota inh	POLK inh
COC(=O)CCC(=O)OC1(C)C(=O)C2=CN(Cc3ccc(OC)cc3)C(c3ccc(OC)cc3)=CC2=C(Br)C1=O (stereo unspecified)	-0.5%[12.4 µM]	14.1%	-6.0%	.	81.3%	-12.4%
CCN(CC)c1ccc(/C=N/N2CCOCC2)c(O)c1	-1.3%	12.6µM*	-15.1%	7.7%	105.1%	-9.2%
COc1cc(NCCCCCCN)c2ncccc2c1OC	.	5.2%	44.7µM*	.	11.2µM*	-9.5%
COc1cccc(OCC(=O)NNC(=O)c2ccc(-c3ccccc3)cc2)c1	19.1%	-3.0%	-15.5%	79.4µM*	?	-13.6%
CCOc1ccc(/C=C(\C(=O)O)c2ccc(S(=O)(=O)N3CCCCC3)s2)cc1OC	16.6%	24.9%	?	.	-18.8%	-24.3%
c1coc(-c2nn3c(-c4ccco4)nnc3s2)c1	?	-11.7%	?	28.2µM*	?	?
COc1ccc(/C=N/NC(=O)c2ccc(Br)cc2)cc1Cn1cc(Cl)cn1	5.9%	-11.8%	?	?	50.1µM*	-10.9%
CCC1=C(OC(=O)N(CC)CC)N2C(=O)OC(=NCC(=O)OC)[C@]2(C)[C@H]2C1=CC[C@H]1C(=O)N(C)C(=O)[C@H]12	12.7%	1.6%	-14.3%	0.4%	-2.4%	7.0%
COc1ccc(NC(=O)Nc2ccc([N+](=O)[O-])cc2)cn1	-68.2%	-4.7%	?	28.2µM*	?	-39.7%
COc1ccc(-c2nc(-c3ccccn3)ncc2S(C)(=O)=O)cc1	1.4%	-0.4%	-14.4%	26.0%	17.4%	-1.4%
O=C(NNC(=O)c1ccco1)c1ccco1	.	15.1%	-2.9%	.	.	.
CC(=O)Nc1cccc(NC(=O)CSc2nnc(NC(=O)c3ccco3)s2)c1	21.0%	-0.3%	?	12.4%	6.0%	-0.3%
O=C(COc1ccccc1)NN1C(=O)CSC1=S	-9.5%	8.8%	-20.2%	4.1%	-23.7%	-12.5%[60.1 µM]
O=C(O)c1ccc(/C=N/NC(=O)c2cc3c(ccc4ccccc43)o2)cc1	?	-10.1%	?	39.8µM*	?	-33.5%
CN(C)c1cccc2c1c(NS(=O)(=O)c1cn(C)cn1)nn2C	47.8%	-23.5%	-24.3%	-1.6%	39.8µM*	-9.8%
COC(=O)c1cc(C(=O)OCC(=O)Nc2ccccc2OC(F)F)cc([N+](=O)[O-])c1	-7.2%	-8.5%	-18.1%	12.8%	123.3%	-13.6%
